Experimental data published in PubChem BioAssay (NCI).
This is part of a sample that, as a whole, favours compounds with a hit. Of some 83,000 tested, about 20% had one in any assay.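 Cells were grown in 96-well plates and exposed to the test compound at a single concentration for 48 hours; results are reported as percent growth, with values below 10 considered active.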 A number with no mark means an inactive call. Active and inactive are the calls of the source.

How the values were obtained:
Assay in all cases: NCI-60 one-dose screen, 48 h (100 = growth as untreated, 0 = no growth, -100 = all killed)
Settings in all cases: 10 µM unless noted
[1] = tested on: NCI-H23 lung
[2] = tested on: NCI-H226 lung
[3] = tested on: NCI-H322M lung
[4] = tested on: HOP-62 NSCLC
[5] = tested on: NCI-H460 lung
[6] = tested on: HOP-92 NSCLC
[7] = tested on: NCI-H522 lung
[8] = tested on: A549/ATCC NSCLC
[9] = tested on: 786-0 renal
[10] = tested on: COLO 205 colon
[11] = tested on: DU-145 prostate
[12] = tested on: K-562 leukemia
[13] = tested on: MALME-3M melanoma
[14] = tested on: MDA-MB-231 breast
[15] = tested on: RXF 393 renal
[16] = tested on: SF-268 CNS
[17] = tested on: SF-295 CNS
[18] = tested on: SF-539 CNS
[19] = tested on: UACC-257 melanoma
[20] = tested on: M14 melanoma

| Compound | growth [1] | growth [2] | growth [3] | growth [4] | growth [5] | growth [6] | growth [7] | growth [8] | growth [9] | growth [10] | growth [11] | growth [12] | growth [13] | growth [14] | growth [15] | growth [16] | growth [17] | growth [18] | growth [19] | growth [20] |
| --- | --- | --- | --- | --- | --- | --- | --- | --- | --- | --- | --- | --- | --- | --- | --- | --- | --- | --- | --- | --- |
| COC(=O)c1c(C)nc(C)c2c1C(=O)C(Br)=C(NCCCCO)C2=O | 51.1% | 96.7% | 75.5% | 114% | 40% | 140% | 71.1% | 75.1% | 89.2% | 17% | 79.6% | 71% | -2.98% (active) | 75.1% | 77.7% | 76.3% | 72.1% | 89.5% | 45.6% | 46.9% |
| C=C(c1ccc(OC)c(/C=C/C(=O)c2cc(OC)c(OC)c(OC)c2)c1)c1cc(OC)c(OC)c(OC)c1 | -33.2% (active) | -38% (active) | 17.9% | 11.5% | -30.6% (active) | 40.2% | -19.3% (active) | 9.3% (active) | -64.3% (active) | -13.6% (active) | 15.6% | 12.7% | -6.73% (active) | 30.4% | -68.5% (active) | 21.7% | 30.5% | -84.7% (active) | 2.85% (active) | 4.85% (active) |
| COc1ccc(C(=O)/C=C/Nc2cc(-c3ccccc3)nn2-c2ccccc2)cc1 | 90% | 79.8% | 93.2% | 102% | 98% | 80.8% | 82.7% | 91.4% | 89% | 110% | 99.7% | 80.8% | 100% | 93.4% | 85.5% | 90.2% | 95.2% | 95.2% | 90.8% | 93% |
| COc1cc(CNC(=O)CCCC/C=C/C(C)C)ccc1OCc1cn(-c2ccc(C(F)(F)F)cc2)nn1 | 94.6% | 53.6% | 96.1% | 64.6% | 16.7% | 13.8% | 75.6% | 49% | 2.94% (active) | 72.6% | 80.7% | 76.3% | 99.7% | 70.7% | 65.6% | 87.8% | 90.9% | 81.9% | 98.2% | 97.5% |
| c1ccc(-c2nc(N3CCNCC3)c3oc(-c4ccccc4)nc3n2)cc1 | -66.8% (active) | -41.6% (active) | -95.1% (active) | -67.9% (active) | -81.1% (active) | -53.1% (active) | -28.3% (active) | -44.8% (active) | -74.1% (active) | -39.7% (active) | -55.4% (active) | 2.28% (active) | -93.9% (active) | -87.1% (active) | -81.4% (active) | -48.8% (active) | -73.6% (active) | -95.9% (active) | 101% | -60.3% (active) |
| Nc1ncc(-c2ccc3ncnc(N4CCc5cc(F)c(Cl)cc54)c3c2)cc1C=O | 31.6% | 37.2% | 2.51% (active) | 15.2% | 11.8% | -22.8% (active) | 26.7% | 7.18% (active) | 8.62% (active) | 19.6% | 10.1% | 35.5% | -15.5% (active) | 26.4% | -35% (active) | 18.1% | 6.94% (active) | 12.1% | 24.6% | 19% |
| N#Cc1nn(-c2ccccn2)c(N)c1C#N | 105% | 106% | 107% | 97.1% | 106% | 101% | 67.4% | 97.5% | 98% | 106% | 104% | 94% | 103% | 109% | 127% | 97.2% | 96.2% | 97.2% | 103% | 102% |
